DT40 TDP1 CPT – qHTS for Inhibitors of human tyrosyl-DNA phosphodiesterase 1 (TDP1): qHTS in cells in presence of CPT; chicken DT40 Tdp1-/-;hTDP1 cells + 20 nM CPT, ATP luminescence, 48 h; Potency, µM (titrated, usually from 46.2 µM), for inactives: top-dose activity change, negative = growth inhibition, actives largely listed as inhibitors; 420,000 compounds, 12% hits; AID 686979, 2013; further: potency means the concentration at half of the fitted maximal effect; nearly all actives have a fitted effect of over 55% in size
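Chicken DT40 Tdp1-/- cells complemented with human TDP1, 400 cells/well, exposed to compounds plus 20 nM camptothecin for at least 48 h at 37 C; viability read as ATP content by CellTiter-Glo luminescence.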
HT1080 IDH1KD tx – qHTS for induction of synthetic lethality in tumor cells producing 2HG: qHTS for the HT-1080-IDH1KD cell line; HT-1080 IDH1 knockdown viability, ATP luminescence, 48 h; Potency, µM (top dose mostly 46.1 µM), for inactives: at the top dose activity, negative = toxicity, actives largely listed as cytotoxic; 360,000 compounds, 2% hits; AID 686971, 2013;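 further: potency means the concentration at half of the fitted maximal effect; 0% = DMSO wells and -100% = cell-free medium wells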
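% activity derives from luminescence (CellTiter-Glo), normalised to DMSO and no-cell wells. HT-1080-IDH1KD cells, 750/well, had 48 h compound exposure at 37 °C.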
HT1080NT lethal – qHTS for induction of synthetic lethality in tumor cells producing 2HG: qHTS for the HT-1080-NT fibrosarcoma cell line | AID 686970, 2013 | 360,000 compounds, 1.6% hits | HT-1080-NT fibrosarcoma viability, CellTiter-Glo ATP luminescence, 48 h | Potency, µM (highest dose often 46.1 µM), for inactives: at the highest dose activity, negative = less viability, most hits filed as cytotoxic;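 further: NT is the 2HG producing partner of a matched IDH1 knockdown line; potency means the concentration at half of the fitted maximal effect; 0% = DMSO-treated cells and -100% = media-only wells without cells; nearly all actives have a fitted effect of over 55% in size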
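Read-out is CellTiter-Glo luminescence after 10 minutes at room temperature, following 48 hours' compound treatment of HT-1080-NT cells (750 cells/well, RPMI, 5% FBS, 37 degrees C).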
DT40 TDP1 no CPT – qHTS for Inhibitors of human tyrosyl-DNA phosphodiesterase 1 (TDP1): qHTS in cells in absence of CPT; AID 686978, 2013; Potency, µM (doses to about 46.2 µM), for the others: top-dose activity change, negative = growth inhibition, most hits filed as inhibitors; 420,000 compounds, 15% hits; DT40 Tdp1-/- hTDP1 cells, no CPT, ATP luminescence, 48 h; further: potency means the concentration at half of the fitted maximal effect; nearly all actives have a fitted effect of over 55% in size
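No-CPT arm: Tdp1-/-;hTDP1 DT40 cells (400/well) plus compounds, incubated ≥48 hr at 37 °C. Readout CellTiter-Glo luminescence.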
IL1B secr inh – qHTS for Inhibitors of Inflammasome Signaling: IL-1-beta AlphaLISA Primary Screen | THP-1 LPS/ATP IL-1B secretion, AlphaLISA, 16 h; hits give low values | activity change, % at 57.5 µM | 360,000 compounds, 4.7% hits; in the data active means activity change below about -50%; inconclusive means mostly about -30% to -49%
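Secreted IL-1B measured by AlphaLISA bead assay after 16 h compound exposure of THP-1 cells; compounds (final up to 57.5 uM) added 1 h before LPS (250 ng/mL) and ATP (1.25 mM) stimulation; lower signal means less secretion.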
* marks the source's active call; other numbers are inactive results; ? = inconclusive; / = not tested or not shown; [ ] = dose if it differs, or a comment. Hits are enriched below; roughly 19% of the tested compounds scored in any of these assays. Unless noted, the call rests on the fitted dose curve; in most records, active means well fitted curve in the direction sought with a large enough effect; inconclusive means small, poorly fitted or top-dose-only effect, or another doubt; inactive means no such curve, though single readings can be large; an effect the other way counts as inactive or inconclusive. Unless noted, on the % scale 0 is the no-effect control and ±100 the full control effect.

SMILES	DT40 TDP1 CPT	HT1080 IDH1KD tx	HT1080NT lethal	DT40 TDP1 no CPT	IL1B secr inh
O=C1C(=O)N(CC2CCCO2)C(c2ccco2)/C1=C(/O)c1ccc(F)cc1 (configuration not stated)	5%	20%	12%	11%	-8
O=C(Nc1nnc(-c2ccc(Cl)cc2)o1)C1CCCCC1	?	-6%	11%	18µM*	8
CNc1nnc(-c2cc3cc(Cl)ccc3oc2=O)s1	-21%	1%	12%	1%	-7
Cc1nn(-c2ccccc2)nc1CNC(=O)CC(C)(C)C	-12%	1%	-10%	-26%	30
Cc1ccccc1NC(=O)CSc1ccc(-c2ccc(-n3cccn3)cc2)nn1	-4%	4%	3%	8%	8
O=C(c1ccc2c(c1)N(Cc1cccc(Cl)c1)C(=O)c1ccccc1S2=O)N1CCC(Cc2ccccc2)CC1 (configuration not stated)	3.3µM*	/	/	4.6µM*	/
CCCCn1c(N)c(N(CC(C)C)C(=O)c2ccc([N+](=O)[O-])o2)c(=O)[nH]c1=O	-8%	0%	2%	-12%	-4
Cc1cc2cc(C(c3nnnn3Cc3ccco3)N3CCCCC3)c(=O)[nH]c2cc1C (configuration not stated)	-19%	22%	3%	-20%	-22
CCCCNC(=S)N(C)/N=C/c1ccc(OCC(=O)Nc2c(C)cc(C)cc2C)c(OC)c1	13µM*	?	-27%	8.2µM*	-9
CCOc1ccccc1N(CC(=O)Nc1ccc(OC)c(OC)c1)S(=O)(=O)c1ccccc1	?	-8%	-3%	?	10
Cc1ccc(C)c(S(=O)(=O)N2CCCC2CNC(=O)C(=O)NCC2CCCO2)c1 (configuration not stated)	29%	13%	18%	-21%	2
CC(C)C[C@@H]1NC(=O)[C@H](Cc2ccccc2)N(C)C(=O)[C@H](C)NC(=O)c2ccccc2NC(=O)[C@H](Cc2ccc(O)cc2)N(C)C1=O	16µM*	-12%	-20%	15µM*	-5
FC(F)(F)c1cc(-c2cccs2)n[nH]1	-23%	4%	0%	-6%	22
Cc1cc(C(=O)C(C(c2ccccc2)N2CCOCC2)N2CCOCC2)ccc1Cl (configuration not stated)	-20%	-1%	24%	?	-12
CC(C)C1Oc2ccccc2N(CC(=O)N2CCOCC2)C1=O (configuration not stated)	?	17%	8%	2%	13
Cc1ccc2oc(=O)n(CC(=O)O)c2c1	0%	9%	4%	-13%	10
COc1cc(C(=O)NNC(=O)c2cc(C)[nH]n2)cc(OC)c1OC	-5%	10%	-3%	-14%	-3
COc1ccc(CC(=O)Nc2ccc(S(=O)(=O)Nc3onc(C)c3C)cc2)cc1OC	-2%	-2%	-2%	-17%	17
COc1ccccc1C/C(N)=N/OC(=O)c1cccs1	?	-27%	?	?	9
CCOc1ccc(C(=O)Nc2ccc(N3CCN(C)CC3)cc2)cc1	4%	12%	12%	-5%	-5
OC(c1cccnc1)c1ccc2c(c1)CN(Cc1cn(-c3ccccc3)nc1-c1ccccc1)CCO2 (configuration not stated)	-9%[9.04 µM]	/	/	?	/
Cc1cccc(C)c1NC(=O)C1(C)CSCC(=O)N1Cc1cccc(F)c1 (configuration not stated)	13%	0%	-8%	-14%	-20
O=c1[nH]c2cc3c(cc2cc1C(c1nnnn1Cc1ccccc1)N1CCN2CCCC2C1)OCCO3 (configuration not stated)	?	0%[9.24 µM]	-17%	18µM*	-2
O=C1c2ccccc2-c2cc([N+](=O)[O-])c([N+](=O)[O-])cc21	0.4µM*	/	/	0.5µM*	/
Cc1cccc(NNC(=S)Nc2ccccc2)c1	4.1µM*	-20%	-16%	2.6µM*	-30
SMILES	DT40 TDP1 CPT	HT1080 IDH1KD tx	HT1080NT lethal	DT40 TDP1 no CPT	IL1B secr inh
COC(=O)COc1ccc(S(=O)(=O)Nc2cc([N+](=O)[O-])ccc2C)cc1	1%	12%	0%	-5%	39
CCOc1ccc(NC(=O)Cc2coc3ccc(C)cc23)cc1	16µM*	/	/	21µM*	/
O=C(NCc1ccccc1)c1nc(-c2c(F)cccc2F)oc1-c1ccccc1	?	-15%	-17%	18µM*	5
COc1cc(CN2C[C@@H](CO)O[C@@H](n3cnc4c(NC5CC5)ncnc43)C2)cc(OC)c1OC	8%	20%	25%	-16%	?
O=C(c1ccc(F)cc1)C1CCN(C(=O)Nc2ccc(F)cc2)CC1	?	-10%	-2%	?	-19
COc1ccc(NC(=O)CSc2nnc(Cn3cnc4ccccc43)o2)cc1	-18%	-11%	-10%	-11%	0
O=C(NCCc1csc(-c2ccccc2)n1)c1ccco1	18µM*	-3%	3%	?	?
Cc1sc2ncnc(N3CCC(C(=O)Nc4cc(S(C)(=O)=O)ccc4Cl)CC3)c2c1C	13µM*	-11%	-14%	18µM*	?
COc1ccc2oc3cc(C)[n+]([O-])c(-c4ccc(Br)cc4)c3c2c1	?	-5%	-8%	0.0082µM*	-3
COc1cc(/C=N/N=C2/C(=O)Nc3ccccc32)cc(OC)c1O	-49%	?	-14%	?	?
COc1ccc(Cn2nnnc2C(c2ccccn2)N2CCN(c3cc(Cl)ccc3C)CC2)cc1 (configuration not stated)	29µM*	-19%	-21%	?	?
CC(C)C[C@H]1CNC(=S)N1CC1CCCN1C[C@H](CC(C)C)N1C[C@H](Cc2ccc(O)cc2)N(CC2CCCCC2)C1=S (some centres not stated)	?	-24%	-23%	18µM*	0
CCCCNC(=S)N(C)/N=C/c1ccc(OCC(=O)Nc2ccc(OC)cc2)c(OC)c1	23µM*	-35%	-10%	?	?
CCOC(=O)C1CCN(c2nc(C)nc3c2oc2ccccc23)CC1	23µM*	-11%	3%	23µM*	4
CC1(C)CC(=O)C(C(C#Cc2ccccc2)C2=C(O)CC(C)(C)CC2=O)=C(O)C1	6.5µM*	?	?	9.2µM*	-100*
CC(=O)N1CCCc2cc(S(=O)(=O)N(Cc3ccccc3)C(C)C)ccc21	15µM*	/	/	16µM*	/
CCOc1ccc2c(c1)c(=O)c(C(=O)c1ccccc1)cn2Cc1ccccc1F	?	/	/	21µM*	/
Fc1cc(Cl)ccc1NC1=NCCCCC1	-12%	1%	3%	-3%	-67*
Cn1c(=O)c2c(nc(Oc3ccc(-c4ccccc4)cc3)n2C)n(C)c1=O	-35%	14%	10%	?	5

Screening data (PubChem)
